# Test results from PubChem BioAssay (NCI).
# Compounds without any hit were thinned out: in the full panel of roughly 83,000, 20% have a hit.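 Compound tested at a single concentration for 48 hours in 96-well plates; a percent growth value below 10 was scored as active.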 Unmarked numbers belong to inactive results. The source made the active and inactive calls.
# System: LOX IMVI melanoma
# Assay: NCI-60 one-dose screen, 48 h (100 = growth as untreated, 0 = no growth, -100 = all killed)
# Conditions: 10 µM unless noted
# Method: Growth inhibition of the LOX IMVI human tumor cell line is measured as a screen for anti-cancer activity. Cells are grown in 96 well plates and exposed to the test compound for 48 hours. Compounds are tested at a single concentration, which is 10^-5 M for most compounds. The reported endpoint is percent growth (GI% or GIPRCNT), where numbers from 0 - 100% represent growth inhibition, and numbers from -100% - 0 represent cell death. For example, a value of 40 represents 60% growth inhibition. A value of 0 means no net growth occurred over the course of the experiment. A value of -40 indicates 40% of cells at the beginning of the experiment died by the end of the experiment. A value of -100 means all cells are dead at the end of the experiment.
# NCI-60 Human Tumor Cell Lines Screen was performed using the standard one-dose NCI protocol, which is described in more detail at https://dtp.cancer.gov/discovery_development/nci-60/default.htm.
# Compounds with GIPRCNT values below 10 were considered active. Activity score was based on GIPRCNT using the following formula: […]
# Score is 0 for GIPRCNT values of 100 or above, 50 for GIPRCNT values of 0, and 100 for GIPRCNT values of -100.
row,SMILES,growth
1,COc1ccc(/C=C2\N=C(c3ccccc3)N(C(=O)c3ccccc3O)NC2=O)cc1,95.6%
2,CCN1CCN(CC(=O)N2c3cccc4cccc(c34)N(C(=O)CN3CCN(CC)CC3)C2c2cn(-c3ccccc3)nc2-c2cccc([N+](=O)[O-])c2)CC1,-82.1% (active)
3,O=C(Nc1ccncc1)C(=O)c1cn(S(=O)(=O)c2ccc(Cl)cc2)c2ccccc12,42.8%
4,COC(=O)C(Sc1ccc(Cl)cc1)C1SC(=S)N(Cc2ccccc2)C1=O (stereo not given),74.9%
5,Clc1ccc2c(NC3CCC(NC4CCCCC4)CC3)ccnc2c1 (stereo not given),35.6%
6,CCn1c2ccccc2c2cc(NC(=O)Nc3ccc([N+](=O)[O-])cc3C)ccc21,39.2%
7,Cc1cccc(/C=N/Nc2cc(C)c3cccc(C)c3n2)n1,102%
8,C/C=C/C1=CN2C(=O)c3cc(OC4OC(C)C(NC)C(C)(O)C4O)c(C)cc3N=C[C@@H]2C1 (stereo not given in full),-11.2% (active)
9,COc1cc(C2CC(c3ccc4c(c3)OCO4)=NN2C=O)cc(OC)c1OC (stereo not given),34.5%
10,CC(C)(C)n1cc(-c2ccnc(NCCCNS(=O)(=O)c3ccccc3)c2)c(-c2cccc(O)c2)n1,-43.3% (active)
11,CN(C)CC(C(=O)c1ccccc1)c1ccccc1 (stereo not given),3.08% (active)
12,Cn1ccc(=O)c(S(N)(=O)=O)c1,91.9%
13,O=S(=O)(NCCNc1nccc(-c2c(-c3cccc(O)c3)nc3sccn23)n1)c1ccc(F)cc1,38.5%
14,CC(C)(C)n1cc(-c2ccnc(NCCCNS(=O)(=O)c3ccc(Br)cc3)c2)c(-c2cccc(O)c2)n1,-75.6% (active)
15,CC(C)c1ccc2occ(C=C3C(=O)NC(=O)NC3=O)c(=O)c2c1,87.4%
16,COc1ccc(-c2nc(-c3nc4cc(C)c(C)cc4[nH]3)cc3c2[nH]c2ccccc23)cc1,-31.6% (active)
17,CCOC(=O)/C(C#N)=C1/C(=O)Nc2ccccc21,99%
18,COc1cc(-c2nn(-c3cccc(NC(=O)c4ccc(N5CCOCC5)c(C(F)(F)F)c4)c3)cc2-c2ccncc2)ccc1Cl,13.7%
19,COc1ccc(-c2nc3sc(-c4cc(OC)c(OC)c(OC)c4)nn3c2/C=C2/C(=O)Nc3ccc(F)cc32)cc1,17.8%
20,COc1cc(Nc2ncccc2C(=O)NCc2cn(Cc3cccc(Oc4ccccc4)c3)nn2)cc(OC)c1,43.6%

row,SMILES,growth
1,COc1cc(/C=C/C(=O)/C=C/c2cc(OC)c3c(c2)OCO3)cc2c1OCO2,54%
2,O=C(CSC1CCc2ccccc21)N/N=C/c1ccccc1O (stereo not given),40.4%
3,O=C(O)/C=C/C(=O)c1ccc(Cl)cc1,105%
4,O=[N+]([O-])c1ccc(Sc2ncccn2)c([N+](=O)[O-])c1,68.1%
5,COc1cccc(-c2nc3sccn3c2-c2ccnc(NCCCNS(=O)(=O)c3ccc(F)cc3)c2)c1,23.1%
6,CC[N+](CC)=c1cc2oc3cc(N(C)C)ccc3nc-2cc1C,16.8%
7,COc1cc(-c2nc(N=Nc3c(O)[nH]c4ccc(Br)cc34)[nH]c(=O)c2C#N)cc(OC)c1OC,98.2%
8,N#Cc1ccc(N2Cc3ccccc3OC3=C2C(=O)c2c(O)ccc(O)c2C3=O)cc1,-49.7% (active)
9,CC(C)CSc1nc(NN)c(C#N)c(-c2ccccc2)n1,90.6%
10,CCCCOc1ccc(/C=C2/SC(N3CCCC3)=NC2=O)cc1,96.2%
11,CCN(CC)c1ccc(N=O)cc1,15%
12,COc1ccc(OC)c(/C=C2\Oc3cc(OCCCN4CCCC4)ccc3C2=O)c1,12%
13,Cc1cc(N/N=C/c2nc(-c3ccccc3)oc2C)c2cc(Br)ccc2n1,-31.7% (active)
14,Brc1cccc(-c2cc(-c3ccc4nccnc4c3)[nH]n2)c1,18.6% [25 µM]
15,C=C(C)[C@@H]1C[C@H](O)Cc2cc(F)ccc2N1,87.1%
16,CN(C)c1ncnc2c1ccn2C1OC(CO)C(O)C1O (stereo not given),3.02% (active)
17,C=COC(=O)CCCCCCCCC,98.5%
18,Cn1ccc(Nc2nccc(Oc3ccc(C(=O)Nc4cccc(F)c4)c(Cl)c3)n2)c1,91.9%
19,CCOC(=O)CN1/C(=N/c2sc3c(c2C(=O)OCC)CCN(C(=O)OCC)C3)SC(=O)/C1=C\C(=O)OC,81.3%
20,C=C1CCC2C3(C)COC(c4ccccc4)OC3CCC2(C)C1/C=C/C1=CCOC1=O (stereo not given),16.1%
